Compound activity from PubChem.
Shown are actives, neighbours in structure and some others; about 7.9% of the full set was active somewhere.
MARV entry inh – inhibitors of Marburg virus binding or cell entry | Marburg virus pseudotyped entry inhibition, cell reporter | Potency, µM (doses to about 37.8 µM), actives largely listed as inhibitors | actives 1.8% (n = 300,000); calls by dose curve; tested in HEK293 cells
Lassa entry inh – blocks Lassa virus binding to or entry into cells; Potency, µM (series often up to 37.9 µM), most hits filed as inhibitors; Lassa virus pseudotype entry inhibition, cell reporter; actives 1.2% (n = 300,000); AID 540256; calls by dose curve; tested in HEK293 cells; also: nearly all actives have a fitted effect of over 50% in size
FMDV inh – antivirals against foot and mouth disease virus; actives 1.2% (n = 410,000); Potency, µM (highest dose often 57.9 µM), hits mostly inhibitors; FMDV antiviral cell-based qHTS; calls by dose curve; tested in HEK293T cells; also: read-out not given here; nearly all actives have a fitted effect of over 45% in size
HCMV inh – human cytomegalovirus inhibition. HFF cells, HCMV-luciferase reporter, 72 h; hits give low values. AID 1259415. activity change, negative = inhibition, % at 57.5 µM. actives 4.5% (n = 410,000); in the data active = activity change below about -60%; inconclusive = no clear call, values can overlap the other calls; inactive = above about -39%
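Cell-based, HFFs, 1000 cells/well, 16 h 37C; cpds in DMSO + HCMV-luc, MOI 1 PFU/cell; 72 h 37C; OneGlo luminescence after 5 min RT; norm. to buffer vs Salinomycin 10uM.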
HCV inhibitor – inhibitors of hepatitis C virus infection; Huh7.5.1 HCVcc-Cre infection, luciferase reporter, 44 h; actives 3.4% (n = 340,000); Potency, µM (series often up to 41.8 µM), most hits filed as inhibitors; AID 651820; active = well fitted inhibition curve with a large enough effect; inconclusive = small, poorly fitted or top-dose-only effect, or another doubt; inactive = no such curve, though single readings can be large or run the other way
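1,000 cells/well; 4 h culture; + compound; + HCVcc-Cre (~0.5 moi); 44 h; luciferase substrate, RT 15 min; read 15 sec.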
Each line names hits and unclear results; the compound was inactive in the other large screens.

O=[N+]([O-])c1ccc(Oc2ccc(S(=O)(=O)N3CCOCC3)cc2)cc1	MARV entry inh inconclusive, Lassa entry inh inconclusive, HCMV inh inconclusive, HCV inhibitor 11.2µM
C[C@@H]1NC(=O)/C(=C\c2ccccc2Cl)NC1=O	HCMV inh inconclusive
CCOC(=O)c1c(NC(=S)N2CCOCC2)sc2c1CCN(C(=O)OCC)C2	MARV entry inh inconclusive, FMDV inh inconclusive, HCMV inh -108.6
CN(CC(=O)Nc1ccccc1Br)CC(=O)Nc1ccccc1-c1ccccc1	HCV inhibitor inconclusive (no result: MARV entry inh, Lassa entry inh)
COc1ccccc1N(C)S(=O)(=O)c1ccc(C(=O)Nc2cc(OC)c(OC)c(OC)c2)cc1	FMDV inh inconclusive, HCV inhibitor inconclusive (no result: MARV entry inh, Lassa entry inh)
COc1cc(CNCc2cccs2)ccc1OCc1ccccc1	HCV inhibitor inconclusive (no result: FMDV inh)
CC(=O)c1ccc(C(=O)N2CCC(CO)(Cc3cccc(C(F)(F)F)c3)CC2)cc1	MARV entry inh inconclusive, Lassa entry inh inconclusive, HCMV inh -75, HCV inhibitor inconclusive
Oc1ccc(Cc2ccccc2)c2cccnc12	MARV entry inh inconclusive, HCMV inh -100, HCV inhibitor inconclusive
CC(=O)Nc1ccc(-c2csc(Nc3cc(C)ccn3)n2)cc1	MARV entry inh inconclusive, Lassa entry inh inconclusive, FMDV inh inconclusive, HCMV inh -61, HCV inhibitor inconclusive
CCOC(=O)c1c(C)[nH]c(C(=O)N/N=C/c2ccc(OC)c(OC)c2)c1C	HCV inhibitor inconclusive (no result: MARV entry inh, Lassa entry inh)
O=C(CNc1ccccc1)N/N=C/c1ccc([N+](=O)[O-])cc1	none
Oc1ccc2c(ccc3[nH]cnc32)c1	none (no result: MARV entry inh, Lassa entry inh)
CCCC1=Nc2cc(C(=O)NCCOC)ccc2Sc2ccccc21	MARV entry inh inconclusive, Lassa entry inh inconclusive, HCMV inh -97 (no result: HCV inhibitor)
O=C(CSCc1ccccc1)N/N=C/c1cc2c(cc1Br)OCO2	MARV entry inh inconclusive, Lassa entry inh inconclusive, HCMV inh -73, HCV inhibitor inconclusive
COc1ccc(NC(=O)N2c3ccc(OC)cc3[C@@H](NS(C)(=O)=O)[C@H](C)[C@H]2c2ccccc2)cc1	none (no result: MARV entry inh, Lassa entry inh, FMDV inh, HCV inhibitor)
O=S(=O)(Nc1cccc2cccnc12)c1ccccc1	MARV entry inh inconclusive, Lassa entry inh inconclusive, FMDV inh inconclusive, HCMV inh -101, HCV inhibitor inconclusive
COc1cc(CNCc2ccccn2)ccc1OCc1c(Cl)cccc1Cl	MARV entry inh inconclusive, Lassa entry inh inconclusive, HCV inhibitor 11µM
COc1ccc(NC(=S)N2CCN(S(=O)(=O)c3ccc(OC)cc3)CC2)cc1	none
COc1ccccc1NC(=O)CN1CCC(n2nnc3cc(F)ccc32)CC1	FMDV inh inconclusive, HCV inhibitor inconclusive
COc1cccc(C2CC3C(=O)C=CC2N3Cc2ccccc2)c1 (configuration not stated)	MARV entry inh inconclusive, FMDV inh inconclusive, HCMV inh -97
Cc1cc(C(=O)COc2ccc(-c3nnco3)cc2)c(C)n1Cc1ccccc1	MARV entry inh inconclusive, Lassa entry inh inconclusive, FMDV inh inconclusive, HCMV inh -70, HCV inhibitor inconclusive
C=CCOC(=O)N[C@H](c1ccccc1)[C@H](C)C=CCC(=O)OC	none (no result: Lassa entry inh, FMDV inh, HCMV inh, HCV inhibitor)
CCOc1ccccc1-n1c(N)c(C(N)=O)sc1=S	HCMV inh -63
COc1cc(OC)c(NC(=O)c2ccc3nc(C(C)C)oc3c2)cc1Cl	FMDV inh 13µM (no result: MARV entry inh, HCV inhibitor)
O=C1C=C(c2ccccc2)C(=O)N1Nc1ccccc1	Lassa entry inh inconclusive, FMDV inh 35.5µM, HCV inhibitor inconclusive
Cc1ccc(OCCN2CCN(C(=O)CCC(=O)Nc3nnc(C(C)C)s3)CC2)cc1	MARV entry inh inconclusive, Lassa entry inh inconclusive, FMDV inh inconclusive, HCMV inh -84, HCV inhibitor inconclusive
CCn1cc(C(=O)O)c(=O)c2cc(F)c(N3CCN(C(=S)Nc4ccccc4OC)CC3)cc21	none (no result: MARV entry inh, Lassa entry inh)
COc1ccc(-c2c/c(=N\c3nc(-c4ccccc4)c(C)s3)c3ccccc3o2)cc1O	MARV entry inh inconclusive, Lassa entry inh inconclusive, FMDV inh inconclusive, HCMV inh -96, HCV inhibitor inconclusive
CCOC(=O)c1nc(Nc2ccccc2OC)c2ccccc2n1	none (no result: HCV inhibitor)
COc1cc2c(c(Br)c1N)-c1cc(Br)c(N)cc1C2=O	none (no result: MARV entry inh, Lassa entry inh, HCV inhibitor)
CCCCCCCCCCn1ccc(=N)cc1	MARV entry inh inconclusive, Lassa entry inh 1.78µM, FMDV inh 15.8µM, HCMV inh -99.6, HCV inhibitor 22.4µM
COc1ccccc1N=c1scc(-c2ccc3c(c2)NC(=O)CO3)n1CC1CCCO1 (configuration not stated)	MARV entry inh inconclusive, Lassa entry inh inconclusive, FMDV inh 35µM, HCMV inh inconclusive, HCV inhibitor inconclusive
COC(=O)C1=C(C)N(CCC(C)O[Si](C)(C)C(C)(C)C)C(=O)N(C(C)=O)C1c1ccccc1 (configuration not stated)	none (no result: Lassa entry inh, FMDV inh, HCMV inh, HCV inhibitor)
Cc1cc(/C=C/c2ccc3cc(N(C)C)ccc3[n+]2C)c(C)n1-c1ccccc1	FMDV inh 14µM (no result: MARV entry inh, Lassa entry inh, HCMV inh, HCV inhibitor)
COc1ccc(Nc2ncc(C(=O)N3CCC4(CC3)OCCO4)c3ccccc23)cc1	HCMV inh -76
CCc1cc(C(=O)N2CCOc3ccc(CN4CCN(Cc5ccccn5)CC4)cc3C2)no1	none (no result: MARV entry inh, Lassa entry inh, HCMV inh, HCV inhibitor)
COc1ccccc1Nc1nc(-c2ccccc2O)nc2ccccc12	HCMV inh -69.5, HCV inhibitor 3.98µM
Cc1sc(NC(=O)c2ccco2)c(C(Nc2ccccn2)c2ccccc2)c1C (configuration not stated)	Lassa entry inh inconclusive, HCV inhibitor 14µM
CCN1C/C(=C\c2cccc([N+](=O)[O-])c2)C(=O)/C(=C/c2cccc([N+](=O)[O-])c2)C1	MARV entry inh inconclusive, Lassa entry inh 2.5µM, FMDV inh 1.1µM, HCMV inh -100, HCV inhibitor 2.5µM
CN(C(=O)c1ccco1)c1nc(CC(=O)Nc2ccccc2)cs1	MARV entry inh 18µM
COc1ccc(CNC(=O)C(c2ccc(C)o2)N(Cc2cccs2)C(=O)Cc2cccs2)cc1 (configuration not stated)	MARV entry inh inconclusive, Lassa entry inh 11µM, HCV inhibitor 11µM
Cc1ccc(N2C(=O)c3ccccc3C2O)nc1 (configuration not stated)	MARV entry inh 2.1µM, Lassa entry inh 3.7µM (no result: FMDV inh, HCMV inh)
C=CCC1(CC=C)CCCN1C(=O)c1cc(COc2cccc(C(F)(F)F)c2)on1	MARV entry inh 10µM, Lassa entry inh inconclusive (no result: HCMV inh, HCV inhibitor)
